# Measurements reported in PubChem BioAssay (NCI).
# Several values for one entry are separate records, joined by “and”; a condition that tells them apart may be missing. Identical values can stand only once. About 83,000 compounds went through this panel and 20% of them were active in at least one assay; those are over-represented in the sample as a whole.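 Results are percent growth after 48 hours of single-concentration exposure. 100 means growth as in untreated cells, lower positive values show inhibition; negative values down to -100 show cell death.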 Activity calls are given as the source filed them. How the source made its calls: active means growth percent below 10; inactive means the rest.
# Test system: MDA-MB-468 breast
# Assay: NCI-60 one-dose screen, 48 h (100 = growth as untreated, 0 = no growth, -100 = all killed)
# Conditions: 10 µM unless noted
row,Structure (SMILES),growth
1,O=C(Nc1ccc(Br)cc1)c1cc(Br)ccc1O,-18.1% (active) and 15% (inactive)
2,C#CCN(C)CCCOc1ccc(NC(=O)CCCCCCCCC(=O)NO)cc1Cl,27.6% (inactive)
3,COc1ccc(/C(C)=C(\c2ccc(Cl)cc2)c2ccc(OCCN(C)C)cc2)cc1F,66.2% (inactive)
4,COc1ccc([C@@H]2C(=O)N(c3cc(OC)c(OC)c(OC)c3)[C@H]2c2ccc(OC)c(O)c2)cc1,-4.45% (active)
5,COc1cccc(C(=O)Nc2cccc(C#Cc3cccc4[nH]nc(N)c34)c2)c1,24.5% (inactive)
6,O=C1c2cccc3cccc(c23)C(=O)N1CC#Cc1ccc2c3c(cccc13)C(=O)N(CCN1CCNCC1)C2=O,111% (inactive)
7,CNCc1cccc2c1OCCOCCOCCNS(=O)(=O)c1ccc(cc1)-c1cnc(N)c(n1)C(=O)N2,35.6% (inactive)
8,Cn1ccnc1C(=O)/C=C/C=C/c1ccc(C(=O)Nc2ccc(F)cc2)cc1,35.3% (inactive)
9,COc1ccc(CSc2nc3cc(OC)c(OC)cc3c(=O)n2-c2ccc(Cl)cc2)cc1,103% (inactive)
10,O=C(Nc1ccc(-c2ccc3c(c2)NC(=O)/C3=C\c2ccc[nH]2)cc1)NC1CC1,-4.36% (active)
11,CCc1nn2c(-c3ccc(Cl)cc3C)c(-c3cc(OC)c(OC)c(OC)c3)nc2s1,68.2% (inactive)
12,CCOC(=O)c1c(/C=C/C(=O)O)nc2ccccc2c1/C=C/c1ccccc1,7.2% (active)
13,O=C(Nc1ccc(F)cc1F)c1cc(I)ccc1O,-1.05% (active)
14,Cc1cn(-c2cc(NC(=O)c3ccc(C)c(Nc4nccc(-c5cccnc5)n4)c3)cc(C(F)(F)F)c2)cn1,37.2% (inactive)
15,C=CCSc1nnc(-c2ccc(C(C)(C)C)cc2)n1-c1cccc(C(F)(F)F)c1,21.5% (inactive)
16,Cc1ccc(S(=O)(=O)c2nc(-c3ccccc3)oc2S(C)(=O)=O)cc1,-59.3% (active)
17,Cc1nc([P+](c2ccccc2)(c2ccccc2)c2ccccc2)c(N2CCCCC2)o1,0.108% (active)
18,CSc1nnc(-c2cnn3c2NC(c2ccccc2)C3)n1-c1ccc(C(F)(F)F)cc1 (stereo unspecified),71.1% (inactive)

row,Structure (SMILES),growth
1,C=C(C)[C@@H]1CC[C@]2(C(=O)N3CCN(C)CC3)CC[C@]3(C)[C@H](CC[C@@H]4[C@@]5(C)C/C(=C/c6ccncc6)[C@H](O)C(C)(C)[C@@H]5CC[C@]43C)[C@@H]12,-25.5% [100 µM] (active)
2,O=[n+]1c2ccccc2n([O-])c2cc(Cl)ccc21,-15.4% (active)
3,COc1ccc2oc3c4[nH]c5ccccc5c4c4c(c3c2c1)C(=O)N(O)C4=O,104% (inactive)
4,C=C(C[n+]1ccccc1)[C@@H]1CC[C@]2(C(=O)OC)CC[C@]3(C)[C@H](CC[C@@H]4[C@@]5(C)CCC(=O)C(C)(C)[C@@H]5CC[C@]43C)[C@@H]12,7.22% (active)
5,COc1ccc(-c2nn(C(=O)c3cc(OC)c(OC)c(OC)c3)c3cc(N)ccc23)cc1,-1.08% (active)
6,CCN(CC)CCSCCCNc1c(C)cnc2cc(Cl)ccc12,85.6% (inactive)
7,O=C(CCc1nnc2sc(/C=C\c3ccccc3)nn12)c1nc2ccccc2[nH]1,76.7% (inactive)
8,O=[N+]([O-])c1ccc(Sc2cccc[n+]2[O-])c2nonc12,49.3% (inactive)
9,Brc1ccc2c(c1)-c1ccccc1C1=NCCN12,-45% (active)
10,COc1ccc(-c2nc(-c3nc4ccc(F)cc4[nH]3)cc3c2[nH]c2ccccc23)cc1,40% (inactive)
11,COc1ccc2nc(NC(=O)/C(=C/c3cc(OC)c(OC)c(OC)c3)c3ccc(OC)c(OC)c3)sc2c1,109% (inactive)
12,Cc1[nH]c(C(=O)Nc2ccccc2OC2CCNCC2)c(Cl)c1Cl,16.2% (inactive)
13,CCCCCc1ccc(S(=O)(=O)Nc2cc(-c3csc(NC(=O)CN4CCN(CCO)CC4)n3)ccc2OC)cc1,69.1% (inactive)
14,COc1cc(/C(C#N)=C/c2ccc3c(c2OC)OCO3)cc2c1OCO2,9.19% (active)
15,COc1cc(/C=C/c2cc(/C=C/c3ccc(O)c(OC)c3)n(-c3c(Cl)cccc3Cl)c(=O)n2)ccc1O,29.6% (inactive)
16,NCc1cn2cc(Cl)sc2n1,101% (inactive)
17,Cc1occc1-c1n[nH]c(=S)n1N1C(=O)CSC1=S,103% (inactive)
18,COc1ccccc1N(C(C)=O)C1=C(Cl)C(=O)c2ccccc2C1=O,-92.8% (active)
